Compounds with a hit are over-represented: about 3.6% of the library has one in this group of screens.
mHTT CaM bind = mutant huntingtin-calmodulin interaction inhibitors – biochemical, AlphaScreen, primary screen | P42858 | inhibition, % at 15 µM | AlphaScreen His-mHTT/GST-CaM binding, luminescence | 190,000 compounds, 3.6% hits | AID 1671202, 2021
Pf apPOL block = Pf-apPOL inhibitors, biochemical, fluorescence | Plasmodium falciparum apicoplast DNA polymerase (apPOL) | inhibition, % at 10 µM | 210,000 compounds, 0.25% hits | Recombinant Pf-apPOL, molecular beacon fluorescence, 1.5 h
Hits are given with their value; – = inactive; · = no result shown; ! = not confirmed by another sample. No stated cut-off is given here; in the data, active means inhibition above about 50%; inactive means the rest.

SMILES	mHTT CaM bind	Pf apPOL block
N#Cc1c(NC(=O)c2cccnc2)sc2c1CCCCC2	–	–
C=CC1(C)CCC2C(O1)c1ccccc1OC2(C)C (stereo not drawn)	–	–
CC(C)Cn1c(CC2CCN(S(=O)(=O)N(C)C)C2)nc2cccnc21 (stereo not drawn)	–	–
COc1ccc(S(=O)(=O)Nc2cccc(NS(=O)(=O)c3ccc(OC)cc3)c2)cc1	–	–
CC1=C(C(=O)Nc2ccc(Cl)cc2)C(c2cccc([N+](=O)[O-])c2)n2c(nc3ccccc32)N1 (stereo not drawn)	72	–
CCOc1ccc(C(=O)N2CCC(c3nc(C(=O)N4CCOCC4)c(C)o3)CC2)cc1	–	–
O=C(c1cccs1)N1CC(C(=O)N2CCCCC2)C(c2ccccc2)C1 (stereo not drawn)	–	–
CC(C)NC(=O)c1cccc(-c2cnc3ccccc3c2)c1	–	–
COc1ccc(C2=NN(C(=O)CN(C)C(C)=O)C(c3ccc(F)cc3)C2)cc1 (stereo not drawn)	–	–
CC1(C(=O)NCc2cccc(F)c2)CCCN(C(=O)c2ccccc2Cl)C1 (stereo not drawn)	–	–
CC(C)OCCCNC(=O)c1cc(-c2ccc(Br)s2)nc2ccccc12	–	–
CCn1ncc([N+](=O)[O-])c1C(=O)Nc1sc2c(c1C#N)CCCCCC2	–	–
OC(CNC1CCCC1)Cn1c2ccccc2c2ccccc21 (stereo not drawn)	–	–
Nc1nnc(SCC(=O)Nc2ccc([N+](=O)[O-])cc2)s1	–	–
CCCn1c(=O)c(N2CCC(NC(=O)Nc3cccc(C)c3)CC2)nc2ccccc21	–	–
O=C(O)CNC(=O)c1ccccc1	–	–
Cc1nn(C(=O)CCN2C(=O)c3ccccc3C2=O)c(C)c1Br	–	71
Cc1ccc(N=C2C(=O)Nc3cc(Br)c(C)cc32)cc1	55	–
O=C(Cc1ccc(Cl)cc1)Nc1nnc(C2CC(=O)N(c3ccc(F)cc3)C2)o1 (stereo not drawn)	71	–
O=C(NCc1ccc(Cl)cc1)c1csc2c1CCCC2	–	–
COCCCN1COc2ccc3c(c2C1)OC(=Cc1cc(OC)c(OC)c(OC)c1)C3=O	–	–
O=C(CN1CCCC1)N1N=C(c2ccccc2)CC1c1ccc2c(c1)OCO2 (stereo not drawn)	99	–
CC1=CC(C)(C)Nc2cc(CN(C)C)c(O)cc21	98	–
O=C(Nc1cccc2cccnc12)c1ccc(-n2ccnc2)nn1	61	–
Clc1ccc(Cn2cnc(Cl)c2Cl)cc1Cl	73.0	–
SMILES	mHTT CaM bind	Pf apPOL block
CCc1ccc(C2CC(c3ccccc3Cl)Nc3nc(N)nn32)cc1 (stereo not drawn)	52	–
Cc1cccc(CNC(=O)c2c(C)noc2-c2ccncc2)c1	–	–
COc1cc(C(=O)Oc2ccc3cc(-c4ccccc4)c(=O)oc3c2)cc(OC)c1OC	–	–
Cc1noc(-c2cccs2)c1C(=O)NCc1cc(F)cc(F)c1	–	–
COc1ccc(CCC(=O)N2CCC(c3nc(C4CC4)n[nH]3)CC2)cc1	–	–
N#CC1=C(N)OC2=C(CC/C2=C\c2ccccc2)C1c1ccccc1 (stereo not drawn)	90.0	–
CCC(=O)N1CCc2cc(S(=O)(=O)Nc3ccc(Br)cc3C)ccc21	–	–
COc1ccc(C(=O)C=Cc2ccc(C)cc2)cc1	–	–
Cn1nc(-c2nc(-c3cccc(F)c3)no2)c2c1CCN(C(=O)c1cccs1)C2	61.1	–
Cc1ccc(CNC(=O)CN(C)S(=O)(=O)c2ccc3[nH]c4c(c3c2)CCCC4)cc1	–	–
Cc1ccccc1NC(=O)C1CCc2sc(C(=O)N3CCOCC3)cc2C1 (stereo not drawn)	–	–
CCN1c2cc(C)ccc2-n2cccc2C12CCN(C(=O)Nc1ccccc1OC)CC2	65.5	–
O=C(C(Cc1ccccc1)N1C(=O)c2ccccc2C1=O)N1CCN(c2ccc(F)cc2)CC1 (stereo not drawn)	51	–
CC1(C)CC(=O)C2=C(C1)N=C1c3ccccc3C(=O)C1C2c1cccc(Cl)c1 (stereo not drawn)	64	–
CCc1ccc(NC(=O)c2cncc(-c3ccc(C)cc3)c2)cc1	–	–
O=C(Nc1ccccc1Cl)c1cnc(-c2ccc(F)cc2)nc1-c1ccncc1	–	–
COc1ccc(C(=O)N2CCc3c(c(C(=O)NCc4ccc5c(c4)OCO5)nn3C)C2)cc1	–	–
Cc1noc(C)c1-n1sc(=O)n(-c2ccc(F)cc2)c1=O	·	73
CCOc1ccc(C(=O)N2CCC(n3cnc4ccc(C)cc43)CC2)cc1	77	–
CCn1ccc(C(=O)N2CCC(n3c(-c4ccc(F)cc4)nc4cccnc43)C2)n1 (stereo not drawn)	–	–
COc1ccc(/C=C(\C#N)c2nc3ccc(C)cc3[nH]2)cc1	–	–
COc1ccc(S(=O)(=O)NCCC2CCN(C(=O)c3ccccc3)CC2)cc1	–	–
CCc1ccc(C2CC(c3cc(OC)ccc3OC)n3ncnc3N2)cc1 (stereo not drawn)	51.0	–
Cc1cc(C)cc(C(=O)N2CCCC(C(=O)NCc3ccccc3F)C2)c1 (stereo not drawn)	–	–
Nc1c(C(=O)N2CCOCC2)sc2nc(-c3ccccc3)cc(-c3ccccc3)c12	52	–
SMILES	mHTT CaM bind	Pf apPOL block
O=C(Cn1cc([N+](=O)[O-])nc1[N+](=O)[O-])Nc1cc(Oc2ccccc2)cc([N+](=O)[O-])c1	51	–
COc1c(O)ccc(/C=C(\C#N)c2nc3ccc(C)cc3[nH]2)c1[N+](=O)[O-]	–	–
O=C(Nc1c2c(nn1-c1ccc([N+](=O)[O-])cc1)CSC2)c1cccs1	55	–
COCCn1cc2c3c(cccc31)CN(C(=O)c1ccccc1OC)CC2	52.1	–
CC1(C)COc2ccc(NC(=O)c3ccc(Br)o3)cc2NC1=O	–	–
Cc1scc2nc(C(=O)NCc3cccc(F)c3)nc(N3CCCC3)c12	65	–
Cc1ccc(C2=NN(C(=O)CN3CCOCC3)C(c3ccccc3F)C2)c(C)c1 (stereo not drawn)	–	–
O=C(c1ccc(F)cc1)N1CCC(CCNS(=O)(=O)c2cccc(Cl)c2)CC1	–	–
O=C(c1cc(F)cc(F)c1)N1CCC(n2c(-c3ccco3)nc3cccnc32)C1 (stereo not drawn)	–	–
Cc1ccc(C(=O)N2CCC(CCNC(=O)CC3CCCC3)CC2)cc1	–	–
COc1ccc(/C=C2\SC(=O)N(CNc3ccccc3OC)C2=O)cc1	–	–
COCC(=O)NCCc1ccc(OC)c(OC)c1	–	98
COCC(=O)N1CCc2c(c(-c3nc(-c4ccc(F)cc4)no3)nn2C)C1	–	–
C#CC1(NC(=O)c2ccc(-c3ccc(CC)cc3)cc2)CCCCC1	·	–
Cc1cccc(NC(=O)CN2C(=O)C(c3ccc(F)cc3)=NC23CCCCC3)c1	–	–
COc1cc(OC)c(NC(=O)N2CC(C)Oc3ccc(C)cc32)cc1Cl (stereo not drawn)	–	–
CN1CCCc2cc(C(CNC(=O)C(=O)Nc3ccc4c(c3)OCCO4)N(C)C)ccc21 (stereo not drawn)	–	–
CCC(Sc1nc2n[nH]c(C)c2c(=N)n1-c1ccc(C)cc1)C(=O)N1CCCC1 (stereo not drawn)	54.0	–
O=C(Cc1ccccc1Cl)Nc1nnc(C2CC(=O)N(c3ccccc3)C2)o1 (stereo not drawn)	51	–
COc1ccc(C=C2Oc3c(ccc4c3CN(c3ccc5c(c3)OCCO5)CO4)C2=O)cc1OC	–	–
CC1=Nc2ccccc2C1=Cc1sc(=O)n(-c2ccccc2)c1O	–	–
Cc1ccccc1CC(=O)Nc1nnc(C2CC(=O)N(c3ccc(Cl)cc3)C2)o1 (stereo not drawn)	88	–
COc1cc(C(=O)O)c(C2Oc3ccccc3C3CC(c4ccccc4)=NN32)cc1OC (stereo not drawn)	50.0	–
CNC(=O)C(C1CCCC1)N1CCN(C(=O)c2ccc(F)cc2)CC1 (stereo not drawn)	–	–
Cc1ccc(C)c(N2CCN(C(=O)C3CCC3)CC2)c1	–	–
